From PubChem BioAssay AID651640 (Broad Institute, 2012)
Where “and” joins values, the source holds several entries; their conditions need not be identical. Identical values can stand only once. Out of some 350,000 compounds screened, about 6,000 (1.7%) were called active. Another 5% or so got no clear call; they are omitted. This excerpt belongs to a sample that is enriched for actives. A number with no mark means an inactive call. Cut-off read from the data, not from the text of the source: active = CPE inhibition above about 20% (passing the limit was not always enough); inconclusive = no clear call, values can overlap the other calls; tested in BHK-21 cells.

assay: protection of cells from dengue 2 killing – plate reader, single concentration, primary screen (AID 651640); conditions: DENV2-infected cells, cytopathic effect rescue, at 9.99 µM, active compounds read high;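 note: 0% = median of neutral control wells and 100% = median of positive control wells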

| SMILES | CPE inhibition |
| --- | --- |
| C[C@H](CO)N1C[C@H](C)[C@H](CN(C)Cc2ccc(-c3ccccc3)cc2)Oc2ccc(NS(=O)(=O)c3ccccc3)cc2C1=O | 0.672% |
| COc1ccc(C#Cc2ccc([C@@H]3[C@@H](CO)N4CCCCN(C(=O)c5ccncc5)C[C@@H]34)cc2)cc1 | 50.9% (active) |
| C[C@@H]1CCCCO[C@@H](CN(C)S(=O)(=O)c2ccc(F)cc2)[C@@H](C)CN([C@@H](C)CO)C(=O)c2cc(NS(=O)(=O)c3cccs3)ccc2O1 | 12.7% |
| O=C(/C=C(O)/C=C/c1ccc(O)cc1)/C=C/c1ccc(O)cc1 | 61.1% (active) |
| O=C(c1ccncc1)N1CC[C@@H]2[C@H]1c1cc(Br)ccc1N[C@@H]2CO | -10.3% |
| COc1ccccc1NC(=O)N1C[C@H]2[C@@H](c3ccccc31)[C@@H](CO)N2C(=O)C1CCCC1 | -7.24% |
| COc1ccc(S(=O)(=O)N2C[C@H]3CON(C)[C@H]3C[C@H]2c2cccc(Br)c2)cc1 | -6.66% |
| C[C@@H]1CN([C@@H](C)CO)C(=O)c2cc(NC(=O)Nc3ccc(C(F)(F)F)cc3)ccc2O[C@@H](C)CCCCO[C@H]1CN(C)C(=O)CCCN(C)C | -0.11% |
| CO[C@H]1CN(C)C(=O)c2cc(NC(=O)c3cnccn3)ccc2OC[C@H](C)N(C(=O)C2CC2)C[C@H]1C | 7.36% |
| CCOC(=O)[C@]12CCC=C1N(Cc1ccco1)C(=O)[C@H](CC(=O)N1CCSCC1)C2 | -4% |
| O=C(c1cccnc1)N1CC(=O)N2[C@H](CO)[C@@H](c3ccc(-c4ccc(F)cc4)cc3)[C@@H]2C1 | -0.715% |
| C[C@@H]1CN([C@@H](C)CO)C(=O)c2cc(N(C)C)ccc2O[C@@H](C)CCCCO[C@@H]1CN(C)C(=O)CCC(F)(F)F | 5.58% |
| CCCC/C=C/c1cccc2nncn12 | 28.7% (active) |
| Cc1ccccc1-c1ccc2c(c1)O[C@@H](CN(C)Cc1ccncc1)[C@@H](C)CN([C@H](C)CO)S2(=O)=O | 7.62% |
| O=C(C[C@H]1CC[C@@H]2[C@H](COC[C@H](O)CN2Cc2ccccc2F)O1)NC1CCC1 | -4.44% |
| CN1c2ccc(Br)cc2[C@@H]2[C@@H](CCN2C(=O)C2CCCCC2)[C@H]1CO | 8.19% |
| COc1ccc(NC(=O)N(C)C[C@@H]2OCCCC[C@H](C)Oc3ccc(NC(=O)c4ccccc4)cc3C(=O)N([C@H](C)CO)C[C@H]2C)cc1 | -12.7% |
| C[C@@H]1CN([C@H](C)CO)C(=O)c2cc(NC(=O)Nc3cccc4ccccc34)ccc2O[C@@H](C)CCCCO[C@H]1CN(C)S(=O)(=O)c1cccs1 | -15.6% |
| CCc1nc2c(OCc3cccc(OC)c3)cccn2c1N(C)C(=O)C(C)C | 3.81% |
| CC(C)C[C@@H](COCc1ccc(Cl)cc1)N1CCN(C(=O)c2ccc(Cl)cc2Cl)CCC1=O | -4.03% |
| CC1(Cc2cccc(C#N)c2)C(=O)Nc2ccc(-c3cccc(C(F)(F)F)c3)cc21 (stereo not drawn) | 94.5% (active) |
| CNC[C@H]1Oc2cc(C#CC3CCCC3)ccc2S(=O)(=O)N([C@H](C)CO)C[C@@H]1C | 49.1% (active) |
| CCN1CCN(C(=O)N(Cc2ccc(Cl)cc2)S(=O)(=O)c2ccc(C)cc2)CC1 | -3.82% |
| C[C@H]1CN([C@@H](C)CO)C(=O)c2cc(C3=CCCC3)cnc2O[C@H]1CN(C)Cc1ccccc1C(=O)O | 10.8% |

| SMILES | CPE inhibition |
| --- | --- |
| C[C@H]1CN([C@@H](C)CO)C(=O)c2cccc(NS(=O)(=O)c3ccc(Cl)cc3)c2O[C@H]1CN(C)S(=O)(=O)c1ccc(Cl)cc1 | -6.39% |
| COc1ccc2c3c(n(C)c2c1)[C@@H](CO)N(C(=O)Nc1ccc(F)cc1)CC31CN(C(=O)NC(C)C)C1 | -3.42% |
| O=C(Nc1ccc(C(F)(F)F)cc1)N[C@@H]1CC[C@H](CCNC(=O)c2ccccc2F)O[C@@H]1CO | 5.46% |
| O=C(N[C@H]1CC[C@@H](CCNS(=O)(=O)c2ccc(Cl)cc2)O[C@H]1CO)c1cccc(F)c1 | -5.79% |
| Cc1cc(F)ccc1S(=O)(=O)Nc1ncnc2scc(-c3ccc(F)cc3)c12 | 46.8% (active) |
| CCCNC(=O)N1C[C@@H](O)COC[C@@H]2O[C@H](CC(=O)N3CCN(C)CC3)CC[C@H]21 | 0.94% |
| CCCN(C)C[C@H]1Oc2ncc(-c3ccccc3OC)cc2C(=O)N([C@H](C)CO)C[C@@H]1C | 14.5% |
| Cc1ccc(S(=O)(=O)Nc2ccc3c(c2)C(=O)N([C@H](C)CO)C[C@H](C)[C@@H](CN(C)S(=O)(=O)c2cn(C)cn2)OCCCC[C@H](C)O3)cc1 | 39.2% (active) |
| OC[C@H]1[C@H](c2ccc(-c3cccc(F)c3)cc2)[C@@H]2CN(Cc3cncnc3)CCCCN12 | 58.8% (active) |
| C[C@@H]1CCCCO[C@@H](CN(C)CC2CCCCC2)[C@H](C)CN([C@H](C)CO)C(=O)c2cc(NC(=O)C3CCCCC3)ccc2O1 | -14.3% |
| CCCNC(=O)N1CC2(C1)CN(Cc1cccc(F)c1)[C@@H](CO)c1[nH]c3cc(OC)ccc3c12 | 136% (active) |
| O=C(C[C@H]1CC[C@H](NC(=O)Nc2ccc(C(F)(F)F)cc2)[C@H](CO)O1)NCCN1CCCC1 | 1.56% |
| O=C(c1ccccc1F)N1C[C@H]2[C@@H](c3ccccc31)[C@@H](CO)N2C(=O)c1ccc(F)cc1 | -13.2% |
| C[C@H]1CN([C@@H](C)CO)C(=O)c2cc(/C=C/c3ccccc3)cnc2O[C@H]1CN(C)Cc1cccc(C(=O)O)c1 | -8.76% |
| CCS(=O)(=O)N1Cc2cc(C(=O)N(C)C)nc(-c3cccc(-c4ccc(C#N)cc4)c3)c2[C@H]1CCO | 20.3% (active) |
| COc1ccc2c3c([nH]c2c1)[C@H](CO)N(C(=O)Nc1ccc(F)cc1)CC31CCN(C(=O)Nc2c(C)noc2C)CC1 | -3.75% |
| COc1ccc(-n2nc3c(c2NC(=O)Cc2cccc(C)c2)CS(=O)C3)cc1 (stereo not drawn) | 99.5% (active) |
| Cc1c(C)n2c(SCC(=O)N3CCCC3)nnc2[nH]c1=O | 13.9% |
| O=S(=O)(c1ccccc1)N1CC[C@@H]2[C@H]1c1cc(C#Cc3cccc(F)c3)ccc1N[C@@H]2CO | -8.72% |
| O=C(C[C@H]1C[C@@H]2c3cc(NC(=O)c4ccc5c(c4)OCO5)ccc3O[C@@H]2[C@@H](CO)O1)NCCN1CCCCC1 | -1.97% |
| COCCN1C(=O)N[C@@H](CCc2ccccc2)[C@H](C(C)=O)[C@H]1C | -5.61% |
| O=C(Cc1ccncc1)N[C@H]1CC[C@H](CCn2cc(-c3ccccc3F)nn2)O[C@@H]1CO | -5% |
| O=C(c1ccc(C(F)(F)F)cc1)N1CCC(=O)N([C@H](COCc2ccccc2)Cc2ccccc2)CC1 | -2.73% |
| C[C@H](CO)N1C[C@H](C)[C@H](CN(C)C)Oc2ncc(/C=C/c3ccccc3)cc2C1=O | -2.89% and -2.09% |
